Tg IFNy HTS – T. gondii growth inhibition with IFN-gamma, primary screen, cell-based | activity change, negative = inhibition, % (concentration not given with the values) | AID 1259416, 2018 | Toxoplasma gondii growth in IFN-gamma-treated host cells; active compounds read low | 3.8% of 69,000 active; in the data active = activity change below about -70%, passing the limit was not always enough;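 note: host cells are HeLa cells infected with Toxoplasma gondii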
Starred values were filed as active, the others as inactive; i = inactive. Shown is part of a subset that was picked to be rich in hits.

SMILES | Tg IFNy HTS
O=C(CC1C2CCCC1CNC2)Nc1cccc(F)c1 (stereo not drawn) | 133
Cc1ccc(-c2cnc3ccccc3n2)cc1NC(=O)c1ccc(Br)o1 | 325
CC(C)(C)[S@](=O)N1Cc2cc(C(=O)NC3CCC3)nc(-c3cccc(Br)c3)c2[C@@H]1CCO | -75*
Cc1ccccc1-c1noc(-c2nnn(Cc3nc(-c4cccc(Cl)c4)oc3C)c2C)n1 | 13
CC(C)Cc1cc(CNC(=O)C2CC(=O)N(C)c3ccccc32)on1 (stereo not drawn) | -7
CC1N(CCN(C)C)C(=O)COC12CCN(Cc1cnn(C)c1)CC2 (stereo not drawn) | 4
Cc1noc(-c2ccnc(-n3ncc(C(=O)NCCc4c[nH]c5ccccc45)c3C)c2)n1 | 3
Cc1ccccc1-c1nc(CN(C)S(=O)(=O)c2ccc(Cl)cc2)c(C)o1 | 16
Cc1oc(-c2ccc(C(=O)N(C)Cc3ccccc3)cc2)nc1CN1CCN(c2ccccc2)CC1 | -94*
C[C@@H]1CCCCO[C@@H](CN(C)Cc2ccncc2)[C@@H](C)CN([C@H](C)CO)C(=O)c2cc(NS(=O)(=O)c3ccc(Cl)cc3)ccc2O1 | 132
O=C(CC1NC(=O)N(C2CCCCC2)C1=O)NC(c1ccncc1)c1cccs1 (stereo not drawn) | -46
COc1ccc(C#Cc2cccc(-c3nc(C(=O)Nc4ccc(-c5ccccc5)cc4)cc4c3[C@@H](CCO)N(S(=O)C(C)(C)C)C4)c2)cc1OC (stereo partly drawn) | -71*
CCSCCN(C(=O)CC1CCOCC1)C1CCCCC1 | 1
O=C(COc1ccc(-c2cnc3ccccc3n2)cc1)c1cccs1 | -85*
Cc1ccccc1OCC(=O)NCCc1sc(-c2ccc(Cl)cc2)nc1C | 28
COc1cccc(C(=O)N2CCc3c([nH]c4ccccc34)C2c2ccc(Cl)cc2)c1 (stereo not drawn) | -99*
CCN1CCC2(CC1)CC(NCc1cnn(C)c1)c1ccccc1O2 (stereo not drawn) | 2
Cc1noc(-c2cc(=O)n(CC(=O)NC3CCCCC3)c3ccccc23)n1 | 45
CCc1ccccc1OC1CN(Cc2ncc[nH]2)C1 | -1
CS(=O)(=O)Nc1nc(CC(=O)N[C@@H]2CCC(=O)N[C@H]2C2CC=CCC2)cs1 (stereo partly drawn) | 24
CCOc1ccc(C2c3[nH]c4ccccc4c3CCN2C(=O)COC)cc1 (stereo not drawn) | i
O=C(Nc1ccccc1N1CCOCC1)c1nc2ccccc2s1 | 71
CCCN1CCCN(C(=O)c2coc(COc3cccc4cnccc34)n2)CC1 | 10
Cc1ccccc1-c1ccc2c(c1)O[C@@H](CN(C)C(=O)Nc1ccc(C(F)(F)F)cc1)[C@@H](C)CN([C@H](C)CO)S2(=O)=O | 66
O=C(OCc1ccc(C(F)(F)F)cc1)c1cc(Cl)cc(Cl)c1 | -22
SMILES | Tg IFNy HTS
CCOc1ccc(NC(=O)Cn2c(=O)cc(-c3nc(C)no3)c3ccccc32)cc1 | 21
O=C(Nc1ccc(-c2nc(-c3ccccc3)co2)cc1)Nc1cccc(C(F)(F)F)c1 | -51
COc1cccc(CC(=O)N2CCC(n3nnc4c(C)cccc4c3=O)CC2)c1 | -23
Cc1nc2ncc(-c3cc(NCc4ccccn4)nc4[nH]ccc34)cc2[nH]1 | -1
CN(Cc1nc2ccc(Cl)cc2[nH]1)C(=O)c1cnn2ccn(C)c12 | 4
CN1CC2(CCCN(Cc3nc4ccccc4s3)C2)OC1=O (stereo not drawn) | 1
COc1ccc(-n2ncc3c2N(CC(=O)Nc2ccccc2F)C(=O)N2CCCN=C32)cc1 | -7
CC(CN1CCOCC1)NC(=O)c1cc(C(C)C)nc2c1c(=O)[nH]c(=O)n2C (stereo not drawn) | 11
Cc1nc(-c2ccccc2)sc1CCNC(=O)C(=O)Nc1ccccc1Cl | 84
CC(C)OCCCNC(=O)c1nc(-c2ccc(Cl)cc2)n2c1CCCCC2 | -47
CC(=O)Nc1ccc(NC(=O)Cn2c(=O)cc(C(=O)N3CCCCC3)c3ccccc32)cc1 | 8
Cc1ccc(OCC(=O)NCCc2sc(-c3ccc(Cl)cc3)nc2C)cc1 | -76*
Cn1cc(C2=C(c3cn(CCCSC(=N)N)c4ccccc34)C(=O)NC2=O)c2ccccc21 | -77*
CCc1ccccc1NC(=O)c1nc(Nc2ccccc2)c2ccccc2n1 | -69
COc1ccc(-c2nc3c(s2)CN(S(=O)(=O)c2ccccc2Cl)CC3)cc1 | -86*
Cc1ncc(Sc2ccc(Cl)cc2)c(-c2ccc(Cl)cc2)n1 | 22
Cc1ccsc1-c1ccc(CNC(=O)CC2(CC(=O)O)CCCCC2)cc1 | 14
COc1ccc(CCN2C(=O)N(C)C(=O)C23CCN(CCC(C)c2ccc(C)o2)CC3)cc1 (stereo not drawn) | 2
CC1(C)CC(=O)c2cnc3nc(N)nn3c2C1 | -12
O=C(Nc1ccccc1O)C1=CC2(CCNCC2)Oc2ccccc21 | 3
Cn1ncc(Cl)c1-c1cc(C(=O)N[C@H](CN)Cc2ccc(F)c(F)c2)oc1Cl | -81*
COc1ccc(C(=O)COC(=O)CCn2nnc(-c3ccc(C(C)C)cc3)n2)cc1 | -10
CN1C(=O)c2cc(NC(=O)c3ccc(C(F)(F)F)cc3)ccc2OC[C@H]2O[C@@H](CC(=O)NCc3ccc4c(c3)OCO4)CC[C@H]21 | -28
CNC1(c2ccc(OC)cc2)Oc2ccccc2C(C#Cc2ccccc2)=C1C (stereo not drawn) | -107*
O=C(O)CCC(=O)Nc1ccc(S(=O)(=O)N2CCCC2)cc1 | 151
NS(=O)(=O)c1ccc(NC(=O)Nc2ccc(F)cc2)cc1 | 25
O=C(NCc1nc(Cc2cccs2)no1)c1cccc2ccnn12 | -53
CN(C)C(=O)N1CCC(c2nnc3ccc(C(=O)CC4CCOCC4)cn23)C1 (stereo not drawn) | -7
